JMJD2A Tudor inh = JMJD2A Tudor domain (human) inhibition; Potency, µM (titrated, usually from 114 µM), for inactives: at the top dose activity change, negative = inhibition, usual class: inhibitors; AlphaScreen JMJD2A-Tudor / H3K4me3 peptide binding; O75164; 4.4% of 390,000 active; note: potency is the fitted concentration of half-maximal effect; % is set by controls: 0 for no effect and ±100 for the full control effect; nearly all actives have a fitted effect of over 50% in size
G9a block = inhibitors of human histone lysine methyltransferase G9a. Q96KQ7. G9a H3K9 monomethylation, AlphaScreen, 2 h. Potency, µM (titrated, usually from 102 µM), for the others: at the top dose activity, negative = inhibition, hits mostly inhibitors. 8.8% of 350,000 active. AID 504332; note: potency is the fitted concentration of half-maximal effect; % is set by controls: 0 for no effect and ±100 for the full control effect; nearly all actives have a fitted effect of over 75% in size
Target sequence (Q96KQ7 913-1193 limits assumed): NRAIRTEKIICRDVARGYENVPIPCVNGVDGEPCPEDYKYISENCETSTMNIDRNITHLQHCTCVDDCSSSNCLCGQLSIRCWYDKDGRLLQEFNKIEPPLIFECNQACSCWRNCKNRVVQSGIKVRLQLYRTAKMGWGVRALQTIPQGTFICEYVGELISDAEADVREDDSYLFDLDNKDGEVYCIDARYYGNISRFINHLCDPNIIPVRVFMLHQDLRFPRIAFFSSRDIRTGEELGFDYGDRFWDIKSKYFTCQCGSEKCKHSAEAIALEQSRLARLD
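AlphaScreen read-out: biotin-H3K9 peptide (500 nM) methylation by 20 nM enzyme with 20 uM SAM, 2 h at room temperature after 15 min compound preincubation; anti-monomethyl H3K9 antibody plus donor/acceptor beads, 10 min dark.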
PI5P4K alpha inh = inhibitors of human PI5P4K alpha; PI5P4Kalpha enzyme, ADP-Glo luminescence, 60 min; stronger effect = lower value; 1.2% of 330,000 active; max response, %; AID 652105; active = max response of -50% or lower; inconclusive = between -30% and -50%; inactive = -30% or higher; note: value at the top dose of about 77 µM; % is set by controls: 0 for no effect and ±100 for the full control effect
Target sequence (P48426 whole entry, looked up): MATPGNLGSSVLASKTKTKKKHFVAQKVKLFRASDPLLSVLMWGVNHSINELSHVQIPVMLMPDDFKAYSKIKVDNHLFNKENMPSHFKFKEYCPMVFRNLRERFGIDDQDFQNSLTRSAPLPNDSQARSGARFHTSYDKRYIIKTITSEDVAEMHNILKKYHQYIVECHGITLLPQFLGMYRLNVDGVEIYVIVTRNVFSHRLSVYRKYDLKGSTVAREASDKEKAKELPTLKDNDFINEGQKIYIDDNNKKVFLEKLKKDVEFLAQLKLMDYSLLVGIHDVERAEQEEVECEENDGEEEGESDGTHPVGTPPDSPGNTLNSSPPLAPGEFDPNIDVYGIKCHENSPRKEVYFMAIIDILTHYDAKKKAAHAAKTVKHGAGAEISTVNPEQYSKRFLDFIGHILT
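Enzyme plus substrate dispensed, test compounds pinned in, then ATP (5 microM final) added. After 60 min at RT, ADP-Glo reagent 1 for 45 min and reagent 2 for 30 min preceded luminescence imaging.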
L3MBTL1 inh = blocks human L3MBTL1; AlphaScreen L3MBTL1–H3K9me1 peptide binding; Potency, µM (series often up to 57.1 µM), for the others: at the top dose activity, negative = inhibition, actives largely listed as inhibitors; 0.66% of 230,000 active; note: potency is the fitted concentration of half-maximal effect; % is set by controls: 0 for no effect and ±100 for the full control effect; nearly all actives have a fitted effect of over 60% in size
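First, the protein-peptide complex forms for 30 min at room temperature (L3MBTL1 50 nM, biotinylated H3K9me1 peptide 75 nM). Next, compounds are pin-transferred and incubated 30 min. Finally, AlphaScreen beads are added and read after 30 min.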
BAZ2B block = blocks human BAZ2B; Q9UIF8; AlphaScreen BAZ2B-H3K14Ac peptide displacement; Potency, µM (titrated, usually from 114 µM), without a hit: at the top dose activity change, negative = inhibition, actives largely listed as inhibitors; 4.4% of 360,000 active; AID 504333; note: potency is the fitted concentration of half-maximal effect; % is set by controls: 0 for no effect and ±100 for the full control effect; nearly all actives have a fitted effect of over 60% in size
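AlphaScreen displacement: compounds (up to 110uM) incubated 30 min at room temperature with a preformed 50 nM BAZ2B/50 nM biotinylated H3K14Ac peptide complex in PBS pH 7.4 with Tween-20. Donor and acceptor beads at 10 ug/mL final added, 20 min light-protected before reading.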
HP1b chromo inh = HP1-beta chromodomain-methylated histone interaction inhibition | Potency, µM (top dose mostly 114 µM), without a hit: at the highest dose activity change, negative = inhibition, actives largely listed as inhibitors | P83916 | AlphaScreen HP1-beta / biotin-H3K9me3 peptide binding | 0.56% of 390,000 active; note: potency is the fitted concentration of half-maximal effect; nearly all actives have a fitted effect of over 70% in size
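HP1-beta protein (50 nM final) preincubated 30 min at room temperature with biotinylated H3(1-18)K9me3 peptide (50 nM) in PBS pH 7.4, 0.01% Tween-20, then compound added for 30 min. AlphaScreen streptavidin donor/nickel chelate acceptor beads (10 ug/mL final), 30 min dark, luminescence read.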
* = called active by the depositor; ! = not confirmed by another sample; [ ] = dose if it differs, or a comment. Sampled rows, rich in hits. Any-hit rate of the full collection: about 11%. Unless noted, calls come from the whole dose curve; as a rule, active = well fitted inhibition curve with a large enough effect; inconclusive = small, poorly fitted or top-dose-only effect; inactive = no such curve, though single readings can be large or run the other way.

`Cc1ccc(/C=C2\SC(=O)N(CCNC(=O)C3CSC4(C)CCC(=O)N34)C2=O)cc1` (stereo not given) gave JMJD2A Tudor inh -18%, G9a block 35µM*, PI5P4K alpha inh -2, L3MBTL1 inh 13%, BAZ2B block -24% and HP1b chromo inh 13%.
For CCCN1C(=O)c2cc(C(=O)Nc3ccc(OC)cc3OC)ccc2C1Nc1ccc(OC)cc1OC (stereo not given) the results were JMJD2A Tudor inh 28µM*, G9a block 22µM*, PI5P4K alpha inh -5, BAZ2B block inconclusive and HP1b chromo inh -20%.
`Brc1cccc(OCCN2CCOCC2)c1` gave JMJD2A Tudor inh 5.6µM*, G9a block 8.9µM*, PI5P4K alpha inh -4, L3MBTL1 inh 0%, BAZ2B block 50µM* and HP1b chromo inh inconclusive.
`COC(=O)Cc1c(C)nc2nc(-c3ccc(Cl)cc3)[nH]n2c1=O` gave JMJD2A Tudor inh -2%, G9a block -3%, PI5P4K alpha inh inconclusive, BAZ2B block -7% and HP1b chromo inh 37%.
Screening O=C(c1ccco1)N1CCN(CC(=O)N2c3ccccc3CCc3ccccc32)CC1 returned JMJD2A Tudor inh 1µM*, G9a block inconclusive, PI5P4K alpha inh -6, BAZ2B block 18µM* and HP1b chromo inh 14µM*.
C[n+]1ccccc1/C=N/O was read as JMJD2A Tudor inh 35µM*!, G9a block -33%[2.33 µM], PI5P4K alpha inh 11, L3MBTL1 inh 4%, BAZ2B block -14% and HP1b chromo inh 60%.
O=C(NCc1ccccc1F)c1cccc(NC(=O)N2CCSc3ncccc32)c1 was read as JMJD2A Tudor inh 4%, G9a block -1%[59 µM], BAZ2B block -5% and HP1b chromo inh 43%.
CC(C)(C)C1CCc2c(sc(N)c2C(N)=O)C1 (stereo not given) was read as JMJD2A Tudor inh -27%, G9a block 4µM*, PI5P4K alpha inh inconclusive, L3MBTL1 inh -9%, BAZ2B block -20% and HP1b chromo inh 13%.
For CCOc1cc(N2CCOCC2)c(OCC)cc1NC(=O)COC(=O)CCOc1ccc(C(C)(C)C)cc1 the results were JMJD2A Tudor inh 20µM*, G9a block 4%[0.501 µM], PI5P4K alpha inh 2, L3MBTL1 inh -10%, BAZ2B block 35µM* and HP1b chromo inh inconclusive.
CCOc1ccccc1NC(=O)C(=O)c1cc(C)n(-c2cccc(C)c2C)c1C was read as JMJD2A Tudor inh -19%, G9a block -36%[59 µM], BAZ2B block -25% and HP1b chromo inh 34%.
CCOC(=O)C1CCN(C/C=C/c2ccccc2)CC1 was read as JMJD2A Tudor inh 79µM*, G9a block 45µM*, PI5P4K alpha inh 0, L3MBTL1 inh -5%, BAZ2B block inconclusive and HP1b chromo inh -37%.
Cc1ccccc1OCC(=O)OCC(=O)Nc1ncc(Cl)c(C)c1Cl was read as JMJD2A Tudor inh inconclusive, G9a block 15%[2.33 µM], PI5P4K alpha inh -19, L3MBTL1 inh inconclusive, BAZ2B block 56µM* and HP1b chromo inh 5%.
`CCCCN(C)C(=O)C1CCC(Cn2c(=O)[nH]c3ccsc3c2=O)CC1` (stereo not given) gave JMJD2A Tudor inh -13%, G9a block 0%[59 µM], BAZ2B block -33% and HP1b chromo inh 44%.
Screening COCc1nnc(NC(=O)c2ccc(S(=O)(=O)N3CCCC3)cc2)o1 returned JMJD2A Tudor inh 13µM*, G9a block 3%, PI5P4K alpha inh -1, BAZ2B block 20µM* and HP1b chromo inh 29%.
Screening Cc1ccc(C)c(S(=O)(=O)N2CCN(C(=O)C3CC3C)CC2)c1 (stereo not given) returned JMJD2A Tudor inh -7%, G9a block 2%, PI5P4K alpha inh -4, L3MBTL1 inh 2%, BAZ2B block 12% and HP1b chromo inh 28%.
CCCN(C(=O)c1coc(=O)c2ccccc12)c1ccccc1C was read as JMJD2A Tudor inh 6%, G9a block 2%[59 µM], BAZ2B block 10% and HP1b chromo inh 23%.
For O=C1C(=O)N(c2ccccn2)C(c2ccc(Br)cc2)/C1=C(/O)c1ccc(Br)cc1 (stereo not given) the results were JMJD2A Tudor inh -40%, G9a block 45µM*, PI5P4K alpha inh -11, L3MBTL1 inh -7%, BAZ2B block -34% and HP1b chromo inh -7%.
CCN(CC)C(=O)Cn1c(=O)cc(C)c2c(C)nn(-c3cccc(Cl)c3C)c21 was read as JMJD2A Tudor inh -29%, G9a block -3%[59 µM], BAZ2B block -9% and HP1b chromo inh -17%.
For C=CCNc1nc(-c2ccc3c(c2)OCCO3)cs1 the results were JMJD2A Tudor inh inconclusive, PI5P4K alpha inh -1 and HP1b chromo inh -8%.
Screening COc1ccc(C2NC(=O)CS2)cc1 (stereo not given) returned JMJD2A Tudor inh -6%, G9a block -12%[59 µM], PI5P4K alpha inh 2, L3MBTL1 inh 3%, BAZ2B block -2% and HP1b chromo inh 30%.
For COc1cc(N2CCCC2)c(OC)cc1/C=C(/C#N)c1ccc(F)cc1 the results were JMJD2A Tudor inh 32µM*, G9a block 1.6µM*, PI5P4K alpha inh -3, L3MBTL1 inh inconclusive, BAZ2B block 16µM* and HP1b chromo inh 40µM*.
`COc1cc(/C=C2/C(=N)N3N=C(CC(=O)N4CCOCC4)SC3=NC2=O)ccc1OC(C)c1ccccc1` (stereo not given) gave JMJD2A Tudor inh -29%, G9a block -12%, PI5P4K alpha inh -9, BAZ2B block -21% and HP1b chromo inh 10%.
O=C(NCCSC1CCCCC1)c1ccccc1 was read as JMJD2A Tudor inh -9%, G9a block 71µM*, PI5P4K alpha inh 0, L3MBTL1 inh 8%, BAZ2B block -1% and HP1b chromo inh 22%.
CN(C)CCN1CCc2ccccc21 was read as JMJD2A Tudor inh -34%, G9a block inconclusive, PI5P4K alpha inh -2, BAZ2B block inconclusive and HP1b chromo inh 4%.
`CC(C)OC(=O)CC(=O)CSc1nc2c(cc1C#N)CCCC2` gave JMJD2A Tudor inh 1%, G9a block inconclusive, PI5P4K alpha inh -5, BAZ2B block 31% and HP1b chromo inh 81%.
Screening COc1ccc(Cl)cc1NC(=S)NNC(=O)c1cccnc1 returned JMJD2A Tudor inh -25%, G9a block 25µM*, PI5P4K alpha inh -12, BAZ2B block 5% and HP1b chromo inh 3%.
COc1cccc(/C=C2\SC(=S)NC2=O)c1OS(=O)(=O)c1ccc(NC(C)=O)cc1 was read as JMJD2A Tudor inh -35%, G9a block -48%[59 µM], PI5P4K alpha inh inconclusive, L3MBTL1 inh -9%, BAZ2B block inconclusive and HP1b chromo inh -2%.

Screens: PubChem, National Center for Advancing Translational Sciences (NCATS)
